Results as given in PubChem BioAssay (NCI).
This is part of a sample that, as a whole, favours compounds with a hit. Of some 83,000 tested, about 20% had one in any assay.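 Treatment: one concentration, 48 hours, 96-well format. Scoring: percent growth, with anything below 10 considered active.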 Calls of active or inactive are those of the source.

tested on: NCI-H460 lung; assay: NCI-60 one-dose screen, 48 h (100 = growth as untreated, 0 = no growth, -100 = all killed); details: 10 µM unless noted
Procedure: Growth inhibition of the NCI-H460 human Non-Small Cell Lung tumor cell line is measured as a screen for anti-cancer activity. Cells are grown in 96 well plates and exposed to the test compound for 48 hours. Compounds are tested at a single concentration, which is 10^-5 M for most compounds. The reported endpoint is percent growth (GI% or GIPRCNT), where numbers from 0 - 100% represent growth inhibition, and numbers from -100% - 0 represent cell death. For example, a value of 40 represents 60% growth inhibition. A value of 0 means no net growth occurred over the course of the experiment. A value of -40 indicates 40% of cells at the beginning of the experiment died by the end of the experiment. A value of -100 means all cells are dead at the end of the experiment.
NCI-60 Human Tumor Cell Lines Screen was performed using the standard one-dose NCI protocol, which is described in more detail at https://dtp.cancer.gov/discovery_development/nci-60/default.htm.
Compounds with GIPRCNT values below 10 were considered active. Activity score was based on GIPRCNT using the following formula: […]
Score is 0 for GIPRCNT values of 100 or above, 50 for GIPRCNT values of 0, and 100 for GIPRCNT values of -100.

How did the growth turn out when `O=C1Nc2ccccc2/C1=C/c1cccn1CCCCCCn1c2ccccc2c(=O)c2ccccc21` was run?
The growth was 90.7% (inactive).

With `CC(=O)Oc1ccccc1C(=O)N(Cc1ccc2c(Cl)cc(Cl)c(O)c2n1)c1ccccc1` as the compound, how does the growth read?
Its growth is 29.7% (inactive).

For `CC1(C)CC[C@]2(CO)CC[C@]3(C)C(=CC[C@@H]4[C@@]5(C)CCNCC(C)(C)[C@@H]5CC[C@]43C)[C@@H]2C1`, which growth is on record?
The growth was 49.5% (inactive).

For `CCN(CC)CCCNC(=O)c1c2c(n3ccccc13)C(=O)c1ncccc1C2=O`, which growth is on record?
The growth was -44.4% (active).

How did the growth turn out when `COc1cc2c(c(OC)c1OC)CCC(c1cccc(NC(=O)c3cccc(Cl)c3)c1)O2` (stereo not given) was run?
Its growth is 96.9% (inactive).

For `CCN1CCN(c2cc(C(=O)Nc3cccc(Nc4ccc5c(OC)cccc5n4)c3)cc(C(F)(F)F)c2)CC1`, which growth is on record?
The growth was -48.7% (active).

`O=C(Nc1ccccc1CNc1nc(Nc2ccc(OCCN3CCCC3)cc2)ncc1Cl)NC1CCCCC1` was tested. Which growth did it give?
The growth was 89.8% (inactive).

How did the growth turn out when `CS(=O)(=O)Nc1cc(-c2ccc3ncnc(Nc4cccc(Cl)c4)c3c2)cnc1Cl` was run?
The growth was 7.81% (active).

How did the growth turn out when `Cc1c(C)c2c(c(C)c1OC(=O)CCC(=O)[O-])CCC(C)(CCCCCCCCCCC[P+](c1ccccc1)(c1ccccc1)c1ccccc1)O2` (stereo not given) was run?
Its growth is -69% (active).

With `COC(=O)[C@@H](Cc1c[nH]c2ccccc12)NC[C@@H](O)CN1C(=O)/C(=C\c2cc(OC)c(OC)c(OC)c2)c2ccccc21` as the compound, how does the growth read?
The growth was 68.2% (inactive).

`CNC1=C([N+](=O)[O-])C(c2ccc(OC)cc2)C(C#N)=C(c2ccc[nH]2)O1` (stereo not given) was tested. Which growth did it give?
The growth was 100% (inactive).

How did the growth turn out when `Cc1ccc(-c2nnc(SCc3nc(N)nc(Nc4ccccc4F)n3)n2-c2ccccc2)cc1` was run?
Its growth is 95.8% (inactive).

`COCCNC(=O)Cc1cc(-c2ccc(Cl)cc2)n(-c2ccccc2)c1C` was tested. Which growth did it give?
Its growth is 94% (inactive).

With `c1ccc2[nH]c(-c3ccc(-c4nccc5c4[nH]c4ccccc45)cc3)nc2c1` as the compound, how does the growth read?
The growth was 42.9% (inactive).

Which growth does the source give for `C=C(CNCCc1ccc(O)cc1)[C@@H]1CC[C@]2(CO)CC[C@]3(C)[C@H](CC[C@@H]4[C@@]5(C)CCC(N)C(C)(C)[C@@H]5CC[C@]43C)[C@@H]12` (stereo not given in full) here?
Its growth is -86.7% (active).

How did the growth turn out when `Cc1nc2ccccc2c(/C=C/c2ccc(Br)cc2)c1C(=O)/C=C/c1ccccc1` was run?
Its growth is -56.4% (active).

Which growth does the source give for `C/C=C(/C)C(=O)O[C@@H]1CC(C)(C)CC2C34OC(=O)[C@@]21CC[C@@]3(C)[C@]1(C)CCC2C(C)(C)C(=O)CC[C@]2(C)C1C[C@@H]4O` (stereo not given in full) here?
Its growth is 42.4% (inactive).

`O=C1C2C(c3cccs3)C=C(c3ccc(Cl)cc3)N2C(=S)N1c1ccccc1` (stereo not given) was tested. Which growth did it give?
Its growth is 108% (inactive).

`CC1(C)CC[C@]2(CO)CC[C@]3(C)[C@H](CC[C@@H]4[C@@]5(C)CC[C@H](O)C(C)(C)[C@@H]5CC[C@]43C)[C@H]2[C@H]1O` was tested. Which growth did it give?
The growth was 21% (inactive).

Which growth does the source give for `CC(Cc1cccc2ccccc12)C(N)=O` (stereo not given) here?
The growth was 110% (inactive).

With `O=C(Nc1cccc(Cl)c1)Oc1c(Cl)c(Cl)c(Cl)c(Cl)c1Cl` as the compound, how does the growth read?
The growth was 101% (inactive).

For `N#Cc1nn(-c2ccccn2)c(N)c1C#N`, which growth is on record?
Its growth is 106% (inactive).

`CN(C)c1ccc(/C=N/NC(=O)CSc2nc3sc4c(c3c(=O)n2-c2ccccc2)CCCCC4)cc1` was tested. Which growth did it give?
Its growth is 1.49% (active).

`COc1ccc(/C=C2/CCc3cc4ccc(OC)cc4[o+]c32)c(O)c1` was tested. Which growth did it give?
The growth was 25.3% (inactive).

For `CNc1nc2ncc(-c3c(C)noc3C)cc2n1Cc1ccccc1`, which growth is on record?
The growth was 64.9% (inactive).

`O=C1c2ccccc2-c2c1c1ccncc1c(=O)n2CCCn1ccnc1` was tested. Which growth did it give?
The growth was 21.8% (inactive).

With `CSc1nc(CC(C)C)c(C#N)c(=O)n1C` as the compound, how does the growth read?
Its growth is 83.3% (inactive).

For `C=C(C[n+]1ccccc1)[C@@H]1CC[C@]2(C(=O)OC)CC[C@]3(C)[C@H](CC[C@@H]4[C@@]5(C)CCC(=O)C(C)(C)[C@@H]5CC[C@]43C)[C@@H]12`, which growth is on record?
The growth was 98.3% (inactive).

For `O=C(/C=C\c1ccc(O)c(O)c1)c1ccccc1O`, which growth is on record?
Its growth is 61.5% (inactive).

Which growth does the source give for `CCc1ccc(Cc2cnc(NC(=O)c3cc(C)oc3C)s2)cc1` here?
Its growth is 18.6% (inactive).

How did the growth turn out when `CCCNNC(=O)c1ccc(CNC(=O)/C=C/c2ccccc2)cc1` was run?
Its growth is 40.2% [2.5 µM] (inactive).

Which growth does the source give for `COC(=O)c1c(C(=O)OC)c2ccc3c4ncccc4ccc3n2c1C(=O)c1ccc(C)cc1` here?
The growth was 101% (inactive).

How did the growth turn out when `C(=N\Nc1nnc2n1N=C(c1ccccc1)CS2)/c1ccc(OCc2ccccc2)cc1` was run?
Its growth is 106% (inactive).

With `Cc1[nH]c(C(=O)Nc2ccc(C(N)=O)cc2OC(C)C)c(Cl)c1Cl` as the compound, how does the growth read?
The growth was 85.1% (inactive).

For `CS(=O)(=O)c1ccc(/C(=N/NC(N)=S)c2ccc(F)cc2)cc1`, which growth is on record?
The growth was 102% (inactive).

How did the growth turn out when `N#Cc1c(-c2ccc(Cl)cc2)nc(NN=Cc2cccc(Cl)c2)nc1N1CCOCC1` was run?
Its growth is 91.6% (inactive).

For `CN1CC(c2ccccc2)C(C(=O)c2ccc(Br)cc2)C12C(=O)Nc1ccccc12` (stereo not given), which growth is on record?
Its growth is 99.4% (inactive).

For `COc1ccc(-c2csc(NC(=O)CSc3nc(C)cc(=O)[nH]3)n2)cc1`, which growth is on record?
The growth was 107% (inactive).

With `CN1CCN(CC(=O)N(C)c2ccc(N=C(c3ccccc3)c3c(O)[nH]c4ccc([N+](=O)[O-])cc34)cc2)CC1` as the compound, how does the growth read?
The growth was 54.5% (inactive).

For `O=C(/C=C/c1ccc([N+](=O)[O-])cc1)c1cccc(Nc2nc(Nc3ccccc3)nc(Nc3ccccc3)n2)c1`, which growth is on record?
The growth was 81.1% (inactive).
